In PubChem BioAssay (NCATS):
Records with an inconclusive call do not appear. The source made the active and inactive calls. The call rests on the fitted dose curve; in most records, active means well fitted cell-killing curve with a large enough effect; inconclusive means small, poorly fitted or top-dose-only effect, or effect the other way; inactive means no such curve, though single readings can be large or run the other way.

assay: Quantitative High-Throughput drug screen in 47 multiple myeloma cell lines against the NCATS MIPE library collection: KMS20_JCRB cell viability assay (AID 1918973); settings: CellTiter-Glo ATP, 48 h; series mostly up to 45.8 µM; further: nearly all actives have a fitted effect of over 45% in size
Outline: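 Myeloma cells (500 per well) were exposed to MIPE 4.0 compounds by pin transfer and incubated 48 hours at 37C, 5% CO2. Viability was read as ATP by CellTiter-Glo luminescence, normalised to DMSO (100%) and media-only (0%) wells.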
Potency means the concentration at half of the fitted maximal effect.

Compound	Potency
CC(=O)Nc1ccc([C@H](C)C(=O)Nc2ncc(C(C)C)s2)cc1	3.32 µM (active)
Cc1[nH]c(C=C2C(=O)Nc3ccc(S(=O)(=O)Cc4c(Cl)cccc4Cl)cc32)c(C)c1C(=O)N1CCC[C@H]1CN1CCCC1	0.743 µM (active)
Oc1ccc(C2=Cc3ccc(O)cc3OC2)cc1	3.32 µM (active)
COc1ccc(-c2coc3cc(O)cc(O)c3c2=O)cc1	inactive
Cc1ccc(/C=N/NC(=O)c2ccccc2Oc2ccccc2)o1	16.6 µM (active)
CON=C(C(=O)N[C@@H]1C(=O)N2C(C(=O)OCOC(=O)C(C)(C)C)=C(C=Cc3scnc3C)CS[C@H]12)c1csc(N)n1	inactive
Cc1nc(N)sc1-c1ccnc(Nc2ccc(N3CCOCC3)cc2)n1	7.43 µM (active)
Cc1ccc(C(=O)Nc2cccc(C(F)(F)F)c2)cc1Nc1nc(-c2cccnc2)nc2c1cnn2C	8.33 µM (active)
O=c1cc(-c2cccc3c2Sc2ccccc2S3)oc(N2CCOCC2)c1	13.2 µM (active)
CC(C)n1cnc2c(NCCCCCCNC(=O)OC(C)(C)C)nc(NCCO)nc21	1.05 µM (active)
CC(C)n1nc(-c2ccc3oc(N)nc3c2)c2c(N)ncnc21	0.0418 µM (active)
CN1C[C@H]2c3ccccc3Oc3ccc(Cl)cc3[C@@H]2C1	inactive
CC(=O)N(C)C1(c2ccccc2)CCN(CCC[C@]2(c3ccc(Cl)c(Cl)c3)CCCN(C(=O)c3ccccc3)C2)CC1	4.69 µM (active)
COCCOC(=O)C1=C(C)NC2=C(C(=O)CC(c3ccccc3OC)C2)C1c1cccc(O)c1 (configuration not stated)	4.18 µM (active)
CCn1c(C(=O)N(C2CC2)C2CC2)cc2c3c(ncn3C)c(Nc3cc(C)n(C)n3)nc21	16.6 µM (active)
O=C1Nc2ccc(Cl)cc2C(C#CC2CC2)(C(F)(F)F)O1 (configuration not stated)	20.9 µM (active)
CC(C)(C)OC(=O)N[C@H]1CCCCCC=C[C@@H]2C[C@@]2(C(=O)NS(=O)(=O)C2CC2)NC(=O)[C@@H]2C[C@@H](OC(=O)N3Cc4cccc(F)c4C3)CN2C1=O	inactive
CC[C@@]1(O)C[C@H](O[C@H]2C[C@H](N(C)C)[C@H](O[C@H]3C[C@H](O)[C@H](O[C@H]4CCC(=O)[C@H](C)O4)[C@H](C)O3)[C@H](C)O2)c2c(cc3c(c2O)C(=O)c2c(O)cccc2C3=O)[C@@H]1C(=O)OC	0.0743 µM (active)
CCC(=O)NC[C@H](Cc1ccc(OCCc2nc(-c3ccccc3)oc2C)cc1)NC(C)=CC(=O)c1ccc(C(F)(F)F)cc1	inactive
CO[C@H]1C[C@@H]2CC[C@@H](C)[C@@](O)(O2)C(=O)C(=O)N2CCCC[C@@H]2C(=O)O[C@H]([C@H](C)C[C@@H]2CC[C@H](OCCO)[C@H](OC)C2)CC(=O)[C@H](C)C=C(C)[C@@H](O)[C@@H](OC)C(=O)[C@H](C)C[C@H](C)C=CC=CC=C1C	3.72 µM (active)
CCS(=O)(=O)N1CC(CC#N)(n2cc(-c3ncnc4[nH]ccc34)cn2)C1	inactive
O=C1C(Cl)=C(NCCN2CCOCC2)C(=O)c2ncccc21	4.69 µM (active)
